Test results from PubChem BioAssay.
Several values for one entry are separate records, joined by “and”; a condition that tells them apart may be missing. Equal values may be shown once. Activity calls are given as the source filed them. Unless noted, the rule behind the calls is not given here.

Tests used:
[1] = resazurin metabolic signal in HepG2 cells – cell-based, resazurin fluorescence, 24 h, PK04 Diversity Set, profiling panel (AID 1172); details: HepG2 viability, higher = more signal
[2] = budding yeast growth changes without added modifier – OD600, strain BY4716, 24 h, basal condition, primary screen (AID 1173); details: S. cerevisiae BY4716 growth, OD600, 24 h; higher = more signal, called active from +8 up or from −8 down
[3] = viability profiling in MM1S myeloma cells – cell-based, resazurin fluorescence, basal, 24 h, PK04 Diversity Set, profiling panel (AID 1174); details: higher = more signal, called active from +8 up or from −8 down;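 note: MM1S multiple myeloma cell line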
[4] = biological target: Dihydroorotate dehydrogenase (quinone), mitochondrial (Plasmodium falciparum (isolate 3D7)) (UniProt Q08210); assay: inhibition of P. falciparum DHODH – biochemical, C-terminal His tag, absorbance 600 nm, primary screen (AID 1175); details: PfDHODH enzyme, DCIP absorbance 600 nm; higher = more signal, called active from +8 up or from −8 down;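 note: recombinant parasite enzyme with a five histidine tag at its C terminus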
[5] = inhibition of PAO1 biofilm formation – strain PAO1, LB-PBS medium, absorbance 600 nm, primary screen (AID 1176); details: P. aeruginosa PAO1 growth/biofilm, A600, 12 h; higher = more signal
[6] = growth modulation of vineyard yeast isolate – strain RM11-1a, OD600, basal, 24 h, primary screen (AID 1177);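 note: cultures grown under basal conditions with no added stressor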; details: S. cerevisiae RM11-1a growth, OD600, 24 h; higher = more signal, called active from +8 up or from −8 down
[7] = growth of efflux-deficient E. coli DRC39 – strain DRC39, OD650, 24 h, E. coli filamentation inducers, primary screen (AID 1178);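 note: growth measured as culture turbidity by optical density at 650 nm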; details: E. coli DRC39 acrAB, higher = more signal, called active from +8 up or from −8 down
[8] = growth of efflux-deficient E. coli DRC39 – strain DRC39, OD650, 48 h, E. coli filamentation inducers, primary screen (AID 1179);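 note: screen aims at cell division blockers that make cells filament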; details: E. coli DRC39 delta-acrAB growth, higher = more signal, called active from +8 up or from −8 down
[9] = viability profiling in RPMI8226 myeloma cells – cell-based, resazurin fluorescence, basal, 24 h, PK04 Diversity Set, profiling panel (AID 1180); details: higher = more signal;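 note: RPMI8826 multiple myeloma cell line at 5000 cells per well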
[10] = biological target: E3 ubiquitin-protein ligase XIAP (Homo sapiens) (UniProt P98170); assay: small molecules binding XIAP protein – biophysical, small-molecule microarray, fluorescence 635 nm, primary screen (AID 1181); details: higher = more signal;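 note: score merges 667 nm emission and signal to noise over triplicate slides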
[11] = test system: XIP peptide (Xip251-270) binding; assay: XIP fragment 251-270 binding compounds – biochemical, small-molecule microarray, fluorescence 635/667 nm, 0.1 µg/mL protein, primary screen (AID 1182); details: fluorescent protein binding, 635 nm, higher = more signal, called active from +8 up or from −8 down
[12] = test system: XIP peptide (Xip251-270); assay: compounds binding XIP fragment 251-270 – biochemical, small-molecule microarray, fluorescence 635/667 nm, 0.5 µg/mL protein, primary screen (AID 1183); details: fluorescence 635 nm, higher = more signal
[13] = blood-stage malaria parasite viability loss – strain 3D7, DAPI fluorescence, 100 nL, primary screen (AID 1184);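 note: parasites grown inside human red blood cells in medium with human serum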; details: P. falciparum 3D7 growth, 3 d, higher = more signal
[14] = biological target: Homeobox protein Hox-A13 (Mus musculus) (UniProt Q62424); assay: disruptors of Hoxa13 oligonucleotide interaction – biochemical, fluorescence polarization, labeled oligonucleotide, primary screen (AID 1185); details: Hoxa13:DNA binding, 15 min, higher = more signal, called active from +8 up or from −8 down
[15] = blockers of DNA damage checkpoint Chk1 activation – imaging, HeLa, hydroxyurea, phospho-Chk1 antibody, percent positive cells, primary screen (AID 1186); details: hydroxyurea-induced phospho-Chk1 immunofluorescence imaging, higher = more signal
[16] = blockers of DNA damage checkpoint Chk1 activation – imaging, HeLa, hydroxyurea, phospho-Chk1 nuclear intensity, primary screen (AID 1187); details: hydroxyurea-induced phospho-Chk1 immunofluorescence imaging, higher = more signal

Sequence of E3 ubiquitin-protein ligase XIAP (Homo sapiens) (P98170 whole entry, looked up, the tested form may be a part): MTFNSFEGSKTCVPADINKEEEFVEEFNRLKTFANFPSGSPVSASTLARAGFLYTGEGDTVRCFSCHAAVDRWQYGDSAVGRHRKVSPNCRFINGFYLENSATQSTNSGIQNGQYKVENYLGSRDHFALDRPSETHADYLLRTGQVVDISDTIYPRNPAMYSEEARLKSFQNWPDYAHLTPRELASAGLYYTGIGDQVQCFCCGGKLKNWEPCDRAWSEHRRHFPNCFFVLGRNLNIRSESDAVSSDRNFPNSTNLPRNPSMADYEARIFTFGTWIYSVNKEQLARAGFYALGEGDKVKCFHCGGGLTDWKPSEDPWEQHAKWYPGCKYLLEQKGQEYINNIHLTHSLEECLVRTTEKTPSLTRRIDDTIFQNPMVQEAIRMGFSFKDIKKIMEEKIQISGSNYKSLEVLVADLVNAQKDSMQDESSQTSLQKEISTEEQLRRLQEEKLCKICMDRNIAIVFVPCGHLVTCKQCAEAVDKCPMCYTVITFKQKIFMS
Sequence of Dihydroorotate dehydrogenase (quinone), mitochondrial (Plasmodium falciparum (isolate 3D7)) (Q08210 whole entry, looked up): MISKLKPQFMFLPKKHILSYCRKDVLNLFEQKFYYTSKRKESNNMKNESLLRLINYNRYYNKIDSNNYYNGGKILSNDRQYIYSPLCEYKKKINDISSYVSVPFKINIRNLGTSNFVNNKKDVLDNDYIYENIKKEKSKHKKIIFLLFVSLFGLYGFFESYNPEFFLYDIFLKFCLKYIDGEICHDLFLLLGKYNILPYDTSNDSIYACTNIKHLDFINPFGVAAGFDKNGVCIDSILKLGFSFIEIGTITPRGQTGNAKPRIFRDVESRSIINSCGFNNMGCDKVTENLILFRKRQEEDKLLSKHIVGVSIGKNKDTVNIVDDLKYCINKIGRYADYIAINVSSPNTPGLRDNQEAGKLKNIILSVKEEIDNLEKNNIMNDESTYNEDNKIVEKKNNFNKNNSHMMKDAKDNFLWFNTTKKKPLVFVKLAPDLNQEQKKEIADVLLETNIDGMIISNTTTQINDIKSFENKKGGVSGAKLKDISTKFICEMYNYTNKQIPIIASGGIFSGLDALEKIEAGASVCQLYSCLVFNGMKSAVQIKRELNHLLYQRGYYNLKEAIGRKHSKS
Sequence of Homeobox protein Hox-A13 (Mus musculus) (Q62424 whole entry, looked up): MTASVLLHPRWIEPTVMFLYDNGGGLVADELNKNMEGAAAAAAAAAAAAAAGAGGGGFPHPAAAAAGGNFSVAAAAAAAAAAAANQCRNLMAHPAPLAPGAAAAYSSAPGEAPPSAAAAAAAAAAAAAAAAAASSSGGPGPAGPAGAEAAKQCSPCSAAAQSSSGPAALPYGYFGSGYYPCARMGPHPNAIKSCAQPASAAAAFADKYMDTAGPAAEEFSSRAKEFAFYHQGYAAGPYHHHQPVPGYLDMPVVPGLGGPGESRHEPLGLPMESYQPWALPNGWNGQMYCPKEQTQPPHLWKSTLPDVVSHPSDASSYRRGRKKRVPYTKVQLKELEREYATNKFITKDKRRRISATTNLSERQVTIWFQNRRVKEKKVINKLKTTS

| Structure (SMILES) | z-score [1] | z-score [2] | z-score [3] | composite z-score [4] | z-score [5] | z-score [6] | z-score [7] | z-score [8] | z-score [9] | composite z-score [10] | composite z-score [11] | composite z-score [12] | z-score [13] | z-score [14] | z-score [15] | z-score [16] |
| --- | --- | --- | --- | --- | --- | --- | --- | --- | --- | --- | --- | --- | --- | --- | --- | --- |
| CO[C@@H]1COC(=O)CC=C[C@H](C)[C@@H](NS(=O)(=O)c2ccc(C)cc2)COC(=O)CC=C[C@@H]1C | 0.157 and 1.73 | -0.627 (inactive) and -0.634 (inactive) | 0.445 (inactive) and 0.542 (inactive) | -0.198 (inactive) and -0.555 (inactive) | -0.531 (inactive) and -0.479 (inactive) | 0.344 (inactive) and 0.104 (inactive) | 0.643 (inactive) and 0.426 (inactive) | 0.292 (inactive) and 0.187 (inactive) | -0.325 and 0.774 | -0.209 and -0.304 | 1.11 (inactive) and 0.147 (inactive) | 0.77 and 0.481 | 0.707 and -0.283 | -1.05 (inactive) and -2.69 (inactive) | – | – |
| CCOC(=O)NN=C1C[C@@H](O)[C@@H](O)[C@@H]2[C@@H]3C(=O)N(Cc4ccccc4)C(=O)[C@@H]3CC[C@@H]12 | 0.213 | 0.331 (inactive) | -1.17 (inactive) | 0.0897 (inactive) | 0.529 (inactive) | 0.371 (inactive) | 0.199 (inactive) | -0.951 (inactive) | 0.561 | 1.34 | -0.479 (inactive) | 0.0853 | -0.647 | -0.411 (inactive) | – | – |
| C=CCN(CCCCC)C(=O)C1N(CCOCCO)C(=O)C2C(C(=O)O)C3C=CC21O3 (stereo unspecified) | -0.541 and -0.785 | 0.709 (inactive) and 1.12 (inactive) | -0.885 (inactive) and -1.41 (inactive) | 1.39 (inactive) and -0.109 (inactive) | -0.553 (inactive) and -0.469 (inactive) | 0.892 (inactive) and 0.451 (inactive) | -0.649 (inactive) and -0.537 (inactive) | -0.496 (inactive) and -0.506 (inactive) | -0.724 and -0.899 | -0.113 and -0.124 | 0.901 (inactive) and -0.15 (inactive) | 0.571 and -1.58 | 0.234 and 0.841 | -1.09 (inactive) and -0.752 (inactive) | 0.0583 (inactive) and 0.485 (inactive) | 0.233 (inactive) and -0.0615 (inactive) |
| C=C[C@@H](C)[C@H](O)c1ccc(O)c2ccccc12 | 0.127 and 0.0729 | -8.76 (active) and -8.55 (active) | -0.683 (inactive) and -0.737 (inactive) | -0.94 (inactive) and -0.709 (inactive) | 0.483 (inactive) and 0.79 (inactive) | -0.638 (inactive) and -0.599 (inactive) | 0.479 (inactive) and 0.435 (inactive) | 0.008 (inactive) and 0.189 (inactive) | -0.861 and -0.602 | -0.0893 and 0.0773 | -0.299 (inactive) and 0.342 (inactive) | 0.892 and 0.102 | -0.559 and 0.666 | -3.78 (inactive) and -2.87 (inactive) | 0.311 (inactive) and 0.801 (inactive) | 0.0888 (inactive) and 0.837 (inactive) |
| CC(CO)N1C(=O)[C@@H]2C3C(=O)OCCC=C[C@H]3OC23C=CCN(c2ccc(Cl)cc2)C(=O)[C@@H]13 (stereo partly specified) | -0.445 and 0.702 | 0.604 (inactive) and -0.219 (inactive) | -0.0472 (inactive) and -0.544 (inactive) | -1.16 (inactive) and -1.13 (inactive) | -0.497 (inactive) and -0.167 (inactive) | 1.43 (inactive) and -0.727 (inactive) | 0.519 (inactive) and -0.342 (inactive) | 0.399 (inactive) and -0.538 (inactive) | 0.23 and -0.131 | 0.269 and -0.0172 | 0.291 (inactive) and 0.137 (inactive) | -0.784 and 0.213 | -0.764 and -0.187 | -3.34 (inactive) and -6.16 (inactive) | 0.537 (inactive) and -0.0281 (inactive) | 0.654 (inactive) and 0.0058 (inactive) |
| COc1ccc(-c2ccc3c(n2)CCCN3CC(O)CN2CCCc3nc(-c4ccc(Br)cc4)ccc32)cc1 (stereo unspecified) | -0.721 and 0.465 | -4.64 (inactive) and -1.56 (inactive) | -0.791 (inactive) and -0.334 (inactive) | 0.0106 (inactive) and 0.0126 (inactive) | -0.139 (inactive) and -0.245 (inactive) | 0.665 (inactive) and 0.0647 (inactive) | 0.336 (inactive) and 0.725 (inactive) | 0.191 (inactive) and 0.761 (inactive) | -0.286 and -0.439 | 1.04 and 0.94 | 0.947 (inactive) and 1.14 (inactive) | 0.717 and 0.257 | -0.309 and 0.613 | -3.36 (inactive) and -1.95 (inactive) | – | – |
| CC(C)=CCCC(C)=CCON=C1C[C@@H](O)[C@@H](O)[C@@H]2[C@@H]3C(=O)N([C@@H](C)c4ccccc4)C(=O)[C@@H]3CC[C@H]12 | -1.03 | -3.41 (inactive) | -0.339 (inactive) | -1.48 (inactive) | 0.365 (inactive) | -2.18 (inactive) | -1 (inactive) | -0.666 (inactive) | -0.637 | 0.104 | 1.32 (inactive) | 0.105 | -0.12 | -0.414 (inactive) | – | – |
| C[C@@H]1CC[C@H]2C(=O)NC[C@@H](O)CN2[C@H]1c1ccc(Br)cc1 | -0.278 and -0.27 | -0.228 (inactive) and -0.64 (inactive) | -0.503 (inactive) and 0.138 (inactive) | -0.679 (inactive) and 0.382 (inactive) | 0.684 (inactive) and -0.27 (inactive) | -0.154 (inactive) and 0.502 (inactive) | 0.514 (inactive) and 0.669 (inactive) | -0.882 (inactive) and 0.26 (inactive) | -0.149 and 0.435 | -0.0238 and -0.102 | 0.21 (inactive) and 0.567 (inactive) | 0.22 and 0.889 | -0.601 and 0.863 | -2.22 (inactive) and -1.74 (inactive) | – | – |
| CC(C)=NOCc1ccc(-c2cn([C@@H]3COC[C@H]3O)nn2)cc1 | -0.203 | 0.313 (inactive) | 0.0429 (inactive) | -0.478 (inactive) | -0.0691 (inactive) | -0.0292 (inactive) | 0.114 (inactive) | -0.0038 (inactive) | 0.106 | 0.0049 | 0.364 (inactive) | -0.149 | 1.76 | -0.221 (inactive) | – | – |
| CN1C(=O)C2CC=C([C@H]3Oc4ccccc4S(=O)(=O)N4CCC[C@@H]34)CC2C1=O (stereo partly specified) | -0.448 and 0.0011 | 0.325 (inactive) and 0.478 (inactive) | -0.391 (inactive) and -0.44 (inactive) | 0.341 (inactive) and -0.0294 (inactive) | -0.0582 (inactive) and 0.0481 (inactive) | 0.961 (inactive) and 1.32 (inactive) | 0.563 (inactive) and 0.831 (inactive) | 0.111 (inactive) and 0.0952 (inactive) | -0.801 and -0.0821 | -0.245 and -0.244 | -0.0989 (inactive) and 0.181 (inactive) | -0.128 and -1.09 | -0.292 and -0.542 | -2 (inactive) and -1.92 (inactive) | 0.0695 (inactive) and 0.549 (inactive) | -0.12 (inactive) and 0.575 (inactive) |
| CC(C)=NOC[C@@H](O)COCc1ccco1 | -0.907 | 0.14 (inactive) | -1.09 (inactive) | 0.102 (inactive) | -0.324 (inactive) | 0.534 (inactive) | 0.745 (inactive) | 0.41 (inactive) | -1.11 | 0.0576 | -0.651 (inactive) | 0.258 | 0.814 | -1.15 (inactive) | – | – |
| CCCNC(=O)OC[C@H]1O[C@H](CCON=C(C)CCN2CCc3nc(-c4ccccc4)c(-c4ccccc4)cc3C2)C=C[C@@H]1Oc1ccc(OC)cc1 | 0.0965 | -0.238 (inactive) | -0.53 (inactive) | 0.672 (inactive) | 0.347 (inactive) | 1.13 (inactive) | 0.324 (inactive) | -1.58 (inactive) | 0.0105 | -0.193 | -0.377 (inactive) | 0.201 | -0.821 | -2.84 (inactive) | – | – |
| C[C@@H](c1ccccc1)N1C(=O)[C@H]2[C@H]3[C@H](O)[C@H](O)CC(=O)[C@@H]3CC[C@H]2C1=O | -0.7 | -1.05 (inactive) | 0.295 (inactive) | -1.59 (inactive) | 0.377 (inactive) | -2.9 (inactive) | -0.579 (inactive) | -0.954 (inactive) | -0.62 | -0.163 | -0.415 (inactive) | 0.403 | 0.241 | 0.063 (inactive) | – | – |
| C=C[C@H](C)[C@H](O)c1ccc(O)c2ccccc12 | 0.26 and 0.0956 | -8.01 (active) and -8.42 (active) | -0.709 (inactive) and -0.107 (inactive) | -1.87 (inactive) and -1.49 (inactive) | 1.32 (inactive) and 1.45 (inactive) | -1.6 (inactive) and -2.52 (inactive) | 1.06 (inactive) and 1.82 (inactive) | 1.31 (inactive) and 1.91 (inactive) | -0.54 and 0.1 | -0.0659 and 0.116 | -0.389 (inactive) and -0.742 (inactive) | -0.236 and 0.788 | 0.138 and 0.719 | -3.07 (inactive) and -2.91 (inactive) | -1.1 (inactive) and -1.31 (inactive) | -0.114 (inactive) and -0.271 (inactive) |
